Growth data for 7 compounds are collected here from PubChem BioAssay (NCI).

This is part of a sample that, as a whole, favours compounds with a hit. Of some 83,000 tested, about 20% had one in any assay.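 How to read the values: 0–100, growth inhibition (40 = 60% inhibited); 0, no net growth; -100 to 0, cell death (-40 = 40% of starting cells died; -100 = all dead).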 A number with no mark means an inactive call. Calls of active or inactive are those of the source. The calls were made as follows: active = growth percent below 10; inactive = the rest.

Assay in all cases: NCI-60 one-dose screen, 48 h (100 = growth as untreated, 0 = no growth, -100 = all killed)
What all share (details): 10 µM unless noted

For assay [1], the system named is NCI-H23 lung.
Assay [2] relates to NCI-H226 lung.
In assay [3] the test system is NCI-H322M lung.
Assay [4] concerns HOP-62 NSCLC.
Assay [5] concerns NCI-H460 lung.
Assay [6] deals with HOP-92 NSCLC.
Assay [7] has as its system NCI-H522 lung.
Assay [8] has as its system A549/ATCC NSCLC.
The subject of assay [9] is 786-0 renal.
In assay [10] the test system is COLO 205 colon.
Assay [11] relates to DU-145 prostate.
Assay [12] has as its system K-562 leukemia.
The test system of assay [13] is MALME-3M melanoma.
Assay [14] concerns MDA-MB-231 breast.
In assay [15] the test system is RXF 393 renal.
The subject of assay [16] is SF-268 CNS.
The test system of assay [17] is SF-295 CNS.
Assay [18] relates to SF-539 CNS.
Assay [19] deals with UACC-257 melanoma.
The test system of assay [20] is M14 melanoma.

With `COC(=O)[C@@H](C)C[C@H](Cc1ccccc1)NC(=O)c1csc([C@@H](C[C@H](C(C)C)N(C)C(=O)C2(NC(=O)[C@H]3CCCCN3C)CCC2)OC(C)=O)n1`, the growth in assay [1] was 18.6%; in assay [2], 48.7%; in assay [3] it was 43.6%; in [4], 18.8%; in assay [5] it was 4.21% (active); in assay [6], 2.26% (active). Further, the growth in assay [7] was -13.8% (active); in [8] it was 15.2%; in assay [9], 20.9%; in [10], -59.1% (active); in assay [11], 2.83% (active); in [12] it was 2.16% (active). Further, the growth was 67.1% in assay [13]; -13.6% (active) in [14]; 82.9% in [15]; 17.6% in assay [16]; 6.3% (active) in assay [17]; -10.9% (active) in assay [18]. In addition, the values for the growth in assay [19] and in [20] were 60.2% and 5.56% (active), respectively.

`O=C([O][Hg][c]1ccccc1)c1ccccc1`: the growth was 1.89% (active) in [1]; 96.4% in assay [2]; 67.7% in assay [3]; -33.7% (active) in assay [4]; 11.7% in assay [5]; -61.3% (active) in [6]. Also, the growth in assay [7] was -64.1% (active); in assay [8] it was 76.2%; in assay [9], -93.8% (active); in assay [10] it was -70% (active); in assay [11] it was -35.7% (active); in [12], -21.4% (active). Moreover, the growth is -4.96% (active) in assay [13]; -53.1% (active) in [14]; -72.4% (active) in [15]; -34.9% (active) in [16]; 56.8% in [17]; 19.4% in assay [18]. The growth in [19] was -30% (active); in [20], -68.3% (active).

For `CN1C(=O)C(=Cc2cn(CCCCCCn3c4ccccc4c(=O)c4ccccc43)c3ccccc23)C(=O)N(C)C1=O`, the growth in assay [1] is 79.9%; in assay [2], -20.8% (active); in assay [3], 99.4%; in assay [4] it was 89.1%; in [5], 85.1%; in [6], 97.5%. The growth is 94.9% in [7]; 103% in assay [8]; 97.4% in assay [9]; 102% in [10]; 105% in assay [11]; 88.3% in [12]. Further, the growth in assay [13] was 103%; in assay [14], 103%; in assay [15], 115%; in [16] it was 94.6%; in [17], 95%; in assay [18], 86%. The growth is 104% in assay [19] and 94% in assay [20].

Consider `CC(C)COC(C[N+](=O)[O-])C(Cl)(Cl)Cl` (stereo not given), for which the growth in assay [1] is 105%; in [2], 107%; in [3] it was 106%; in assay [4], 111%; in assay [5] it was 108%; in [6], 102%. Also, the growth in [7] is 98.6%; in assay [8] it was 98.1%; in assay [9], 112%; in [10], 102%; in assay [11] it was 119%; in assay [12], 99.9%. The growth was 123% in [13]; 111% in assay [14]; 115% in assay [15]; 105% in assay [16]; 113% in assay [17]; 106% in assay [18]. The growth was 96.1% in assay [19] and 105% in [20].

Consider `Cc1ccc2c(C(C[N+](=O)[O-])c3cccs3)c(-c3ccccc3)[nH]c2c1` (stereo not given), for which the growth in assay [1] was 38.4%; in [2], 46.4%; in assay [3], 54.7%; in assay [4] it was 26.2%; in [5] it was 11.3%; in [6], 25.5%. For the same compound, the growth in assay [7] is -3.71% (active); in assay [8], 28.8%; in assay [9] it was 38.6%; in assay [10] it was 6.75% (active); in assay [11], 28.1%; in assay [12], 10.8%. In addition, the growth in assay [13] is 50.9%; in assay [14] it was 44.1%; in [15] it was 13.8%; in assay [16] it was 37.7%; in [17], 7.69% (active); in assay [18], 6.62% (active). Further, the growth is 30% in assay [19] and 19.4% in assay [20].

With `CC[C@H](C)[C@H](NC(=O)C12C3C4C1C1C2C3C41NC)C(=O)N(C)[C@H](C[C@@H](OC(C)=O)c1nc(C(=O)N[C@@H](Cc2ccccc2)C[C@H](C)C(=O)OC)cs1)C(C)C` (stereo not given in full), the growth was 31.6% in [1]; 41.4% in [2]; 51.9% in assay [3]; 16.9% in [4]; 6.43% (active) in [5]; 34.1% in [6]. Moreover, the growth is -4.71% (active) in assay [7]; 31.4% in assay [8]; 19.1% in assay [9]; -15.5% (active) in assay [10]; 7.38% (active) in [11]; 9.19% (active) in assay [12]. The growth in [13] was 50.1%; in [14], 29.1%; in [15] it was 39.4%; in assay [16], 30%; in assay [17], 19.4%; in [18], -5.82% (active). For the same compound, the growth was 42.1% in assay [19] and -14.4% (active) in assay [20].

For `O=C(CCCCCCC(=O)Nc1ccc(N(CCCl)CCCl)cc1)NO`, the growth in assay [1] was 29.2%; in assay [2] it was 59.4%; in [3], 69.4%; in [4], 23.8%; in [5] it was 14.5%; in assay [6], 17.4%. Moreover, the growth was 23.8% in assay [7]; 27.4% in assay [8]; 22.9% in assay [9]; 29.5% in assay [10]; 29% in assay [11]; 32.6% in [12]. Besides, the growth was 19.2% in assay [13]; 85.8% in assay [14]; -4.05% (active) in [15]; 11.6% in assay [16]; 32.7% in assay [17]; 31.1% in assay [18]. Besides, the growth is 18.6% in assay [19] and 42.5% in assay [20].
